Reference: PubChem BioAssay (NCI)
About 83,000 compounds went through this panel and 20% of them were active in at least one assay; those are over-represented in the sample as a whole.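 In brief: 96-well plates, 48 h treatment, single concentration, percent growth endpoint.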 Unmarked numbers belong to inactive results. Active and inactive are the calls of the source. How the source made its calls: active means growth percent below 10; inactive means the rest.

What follows are compounds tested on 786-0 renal (assay: NCI-60 one-dose screen, 48 h (100 = growth as untreated, 0 = no growth, -100 = all killed)). Settings: 10 µM unless noted.

Row | SMILES | growth
1 | O=C(CN1CCN(c2cc3c(cc2F)c(=O)c(C(=O)O)cn3C2CC2)CC1)N/N=C/c1ccco1 | 96.4%
2 | COc1ccc(C2=CC(c3cc(OC)c(OC)c(OC)c3)n3ncnc3N2)cc1 (configuration not stated) | 17.9%
3 | O=C(CI)NC(=O)NC(=O)NCc1ccccc1 | 23.9%
4 | CC[C@]12C=CCN3CC[C@@]4(c5ccc(OC)cc5N(C)[C@H]4[C@@](O)(C(=O)OC)[C@@H]1OC(=O)CCC[P+](c1ccccc1)(c1ccccc1)c1ccccc1)[C@@H]32 | 20.6%
5 | CC1CCN(C(=S)SCC(=O)NC(=O)c2ccccc2)CC1 | 103%
6 | C=C1C(=O)O[C@H]2[C@H]1CC/C(COC(=O)c1cc3cc(Cl)ccc3[nH]1)=C\CC[C@@]1(C)O[C@@H]21 | -90.5% (active)
7 | COC(=O)/C=C1/SC(=Nc2ccc([N+](=O)[O-])cc2)N(CCc2c[nH]c3ccc(O)cc23)C1=O | 44.2%
8 | COc1ccc(CCN(CC(=O)N(CC(N)=O)C2CCC[C@@H]2OCc2ccccc2)C(=O)CN(C(=O)CN(CCc2ccc(Cl)cc2)C(=O)CN(C(=O)CN(C)Cc2ccccc2F)[C@H](C)C2CCCCC2)[C@H](C)C2CCCCC2)cc1OC (some centres not stated) | 44%
9 | CC(=O)OC[C@]12CC[C@@H]([C@@H](C)c3nnc(-c4ccncc4)o3)[C@@H]1[C@H]1CC[C@@H]3[C@@]4(C)CC[C@H](OC(C)=O)C(C)(C)[C@@H]4CC[C@@]3(C)[C@]1(C)CC2 | 80.4%
10 | COc1ccc(/C(C)=C(/c2ccc(OCCCN(C)C)cc2)c2ccc(OC(=O)c3ccccc3)cc2)cc1 | 73%
11 | COc1ccc2nc(Cl)c(/C=C3\CC(c4ccccc4)=NN(c4ccccc4)C3=O)cc2c1 | -4.27% (active)
12 | CC(C)(C)c1cc(Cl)c(O)c(CNCCO)c1 | 102%
13 | CCS/C(Nc1ccccc1)=C(\C#N)C(=O)Nc1ccc(OC)cc1 | 39.5%
14 | COc1ccc(/C=C/c2c(C(=O)/C=C/c3ccccc3)c(C)nc3ccccc23)cc1 | 13.5%
15 | C#COc1cccc(Nc2ncnc3cc(NC(=O)[C@@H](C)Cl)ccc23)c1 | 17% [6.25 µM]
16 | COc1ccc(Cn2cc3c(c2-c2ccccc2)CCc2cnoc2-3)cc1 | 19.4%
17 | Cc1cc2c(cc1C)N(C(=O)CCl)CC(=O)N2 | 51.2%
18 | Oc1c(CN2CCC(N3CCCCC3)CC2)cc(Cc2cc(CN3CCC(N4CCCCC4)CC3)c(O)c3ncccc23)c2cccnc12 | 24.4%
19 | OCCNCCNC(Cc1ccc(Cl)cc1)c1ccccc1 (configuration not stated) | 57.5%
20 | COc1cccc(-c2cc(-c3cccc(Cl)c3)c(C#N)c(=O)[nH]2)c1 | 88.8%
21 | CN(C)CCCNC(=O)c1cncnc1Nc1ccc(OCc2cccc(F)c2)c(Cl)c1 | -78.7% (active)
22 | O=C1Nc2ccccc2C1(c1c[nH]c2ccccc12)c1c[nH]c2ccccc12 | 83.7%
23 | Cc1cc(Nc2ccc(C(=O)N3CCCC3)cc2)nc(NCCCNc2ccnc3cc(Cl)ccc23)n1 | 87.9%
24 | NC1(CO)COC(c2ccccc2)OC1 (configuration not stated) | 106%
25 | O=C(CCCCCNC(=O)c1cc(=O)c(O)co1)Nc1ccccc1 | 97.5%
26 | O=S(=O)(NCCNc1nccc(-c2c(-c3cccc(O)c3)nc3occn23)n1)c1ccc(Br)cc1 | 45.8%
27 | C/C(=N\O)c1ccc(NC(=O)CSc2nnc(-c3cc(-c4ccc(S(N)(=O)=O)cc4)nc4ccccc34)n2-c2ccccc2)cc1 | 72.6%

The compounds below were run on COLO 205 colon in the same assay as above. Settings: 10 µM unless noted.

Row | SMILES | growth
28 | COc1ccc2c(c1)c(-c1nc(-c3c[nH]c4ncccc34)cs1)cn2CCO | 56.9%
29 | O=C(NNC(=O)c1ccc(NC(=O)c2ccccn2)cc1)Nc1ccc2ccccc2c1 | 130%
30 | COc1ccc(/C=C/C(=O)c2cc(OC)c(OC)c(OC)c2)cc1OCC(=O)Nc1nc2ccc(OC(F)(F)F)cc2s1 | 77%
31 | O=C(CN1CCCCCC1)Nc1nc2ccc(NCc3ccc(Cl)cc3)cc2s1 | 109%
32 | CCCCCCCCCCCCCCCCCCOc1ccccc1CC(=O)NCC[N+]1(C)CCCCC1 | 23.6%
33 | COc1cc(-c2nc3sccn3c2-c2ccnc(NCCNS(=O)(=O)c3ccc(Cl)cc3)n2)ccc1F | 33.8%
34 | S=c1nc2oc(-c3ccccc3)c(-c3ccccc3)c2c(/N=C\c2ccco2)[nH]1 | 120%
35 | O=C1Nc2ccccc2/C1=C\c1c[nH]c2ccc(Br)cc12 | 57.5%
36 | COc1ccc(Nc2ncccc2/C=C/C(=O)c2cc(OC)c(OC)c(OC)c2)cc1 | -77% (active)
37 | COc1cc(OC)c(/C=C/C(=O)c2c(O)cc(OC)c(C3CCN(C)CC3)c2OC)c(OC)c1 | -96.7% (active)
38 | N#Cc1c(-c2ccccc2)nc(SCc2nnc(-c3ccc(Cl)cc3)o2)[nH]c1=O | 89.3%
39 | CC(=O)ON1CCCC(P(=O)(OCCSC(=O)C(C)(C)C)OCCSC(=O)C(C)(C)C)C1=O (configuration not stated) | 27.5%
40 | COc1cccc(CCNc2ncnc3c2ncn3Cc2nnc3c4ccccc4c(Cl)nn23)c1 | 90.9%
41 | O=C(CN1CCN(c2cc3c(cc2F)c(=O)c(C(=O)O)cn3C2CC2)CC1)N/N=C/c1ccco1 | 102%
42 | COc1ccc(C2=CC(c3cc(OC)c(OC)c(OC)c3)n3ncnc3N2)cc1 (configuration not stated) | -64.8% (active)
43 | O=C(CI)NC(=O)NC(=O)NCc1ccccc1 | -41.4% (active)
44 | CC[C@]12C=CCN3CC[C@@]4(c5ccc(OC)cc5N(C)[C@H]4[C@@](O)(C(=O)OC)[C@@H]1OC(=O)CCC[P+](c1ccccc1)(c1ccccc1)c1ccccc1)[C@@H]32 | -87.9% (active)
45 | CC1CCN(C(=S)SCC(=O)NC(=O)c2ccccc2)CC1 | 104%
46 | C=C1C(=O)O[C@H]2[C@H]1CC/C(COC(=O)c1cc3cc(Cl)ccc3[nH]1)=C\CC[C@@]1(C)O[C@@H]21 | -77.6% (active)
47 | COC(=O)/C=C1/SC(=Nc2ccc([N+](=O)[O-])cc2)N(CCc2c[nH]c3ccc(O)cc23)C1=O | 78.1%

Row | SMILES | growth
48 | COc1ccc(CCN(CC(=O)N(CC(N)=O)C2CCC[C@@H]2OCc2ccccc2)C(=O)CN(C(=O)CN(CCc2ccc(Cl)cc2)C(=O)CN(C(=O)CN(C)Cc2ccccc2F)[C@H](C)C2CCCCC2)[C@H](C)C2CCCCC2)cc1OC (some centres not stated) | -17.4% (active)
49 | CC(=O)OC[C@]12CC[C@@H]([C@@H](C)c3nnc(-c4ccncc4)o3)[C@@H]1[C@H]1CC[C@@H]3[C@@]4(C)CC[C@H](OC(C)=O)C(C)(C)[C@@H]4CC[C@@]3(C)[C@]1(C)CC2 | 82.4%
50 | COc1ccc(/C(C)=C(/c2ccc(OCCCN(C)C)cc2)c2ccc(OC(=O)c3ccccc3)cc2)cc1 | 94.4%
51 | COc1ccc2nc(Cl)c(/C=C3\CC(c4ccccc4)=NN(c4ccccc4)C3=O)cc2c1 | 99.3%
52 | CC(C)(C)c1cc(Cl)c(O)c(CNCCO)c1 | 112%
53 | CCS/C(Nc1ccccc1)=C(\C#N)C(=O)Nc1ccc(OC)cc1 | 17.5%
54 | COc1ccc(/C=C/c2c(C(=O)/C=C/c3ccccc3)c(C)nc3ccccc23)cc1 | 3.63% (active)
55 | C#COc1cccc(Nc2ncnc3cc(NC(=O)[C@@H](C)Cl)ccc23)c1 | 3.72% [6.25 µM] (active)
56 | COc1ccc(Cn2cc3c(c2-c2ccccc2)CCc2cnoc2-3)cc1 | -30.1% (active)
57 | Cc1cc2c(cc1C)N(C(=O)CCl)CC(=O)N2 | -95.6% (active)
58 | Oc1c(CN2CCC(N3CCCCC3)CC2)cc(Cc2cc(CN3CCC(N4CCCCC4)CC3)c(O)c3ncccc23)c2cccnc12 | -3.12% (active)
59 | OCCNCCNC(Cc1ccc(Cl)cc1)c1ccccc1 (configuration not stated) | 70%
60 | COc1cccc(-c2cc(-c3cccc(Cl)c3)c(C#N)c(=O)[nH]2)c1 | 111%
61 | CN(C)CCCNC(=O)c1cncnc1Nc1ccc(OCc2cccc(F)c2)c(Cl)c1 | -71.3% (active)
62 | O=C1Nc2ccccc2C1(c1c[nH]c2ccccc12)c1c[nH]c2ccccc12 | -27.7% (active)
63 | Cc1cc(Nc2ccc(C(=O)N3CCCC3)cc2)nc(NCCCNc2ccnc3cc(Cl)ccc23)n1 | 76.5%
64 | NC1(CO)COC(c2ccccc2)OC1 (configuration not stated) | 107%
65 | O=C(CCCCCNC(=O)c1cc(=O)c(O)co1)Nc1ccccc1 | 120%
66 | O=S(=O)(NCCNc1nccc(-c2c(-c3cccc(O)c3)nc3occn23)n1)c1ccc(Br)cc1 | 18.4%
67 | C/C(=N\O)c1ccc(NC(=O)CSc2nnc(-c3cc(-c4ccc(S(N)(=O)=O)cc4)nc4ccccc34)n2-c2ccccc2)cc1 | 78.3%
